# Hit rate of the full screen: of about 290,000 compounds, about 11,000 (3.8%) were called active. The list comes from a sample in which actives are over-represented; it also holds similar structures and randomly drawn compounds. Unmarked numbers belong to inactive results.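 The calls were made as follows: active = mean replicate inhibition above about 79%, with every replicate also reaching it (limit read from the data); inconclusive = only one of the two criteria met; inactive = mean below limit and not every replicate reaching it.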
# Biological target: FAD-linked sulfhydryl oxidase ALR (Homo sapiens) (UniProt P55789)
# Assay: inhibitors of human ALR sulfhydryl oxidase, primary screen, biochemical, H2O2 detection, HRP-luminol luminescence, single point (AID 485317)
# Conditions: purified ALR, DTT oxidation, stronger effect = higher value, concentration not given here
# Sequence of FAD-linked sulfhydryl oxidase ALR (Homo sapiens) (P55789 whole entry, looked up): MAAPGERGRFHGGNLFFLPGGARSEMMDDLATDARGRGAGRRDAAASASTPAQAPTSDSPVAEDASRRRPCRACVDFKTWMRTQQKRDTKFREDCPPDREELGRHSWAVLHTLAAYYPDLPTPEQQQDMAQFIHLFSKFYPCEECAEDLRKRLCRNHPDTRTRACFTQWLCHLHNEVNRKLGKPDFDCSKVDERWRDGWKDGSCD
row,Compound,inhibition
1,O=C(O[C@@H]1[C@H](Cc2ccccc2)NS(=O)(=O)[C@H]2C[C@@H]3C=C[C@]12O3)c1ccccc1Br,6.25%
2,Cc1cccc(NC(=S)N2CCC(c3nc4ccccc4s3)CC2)c1,-3.53%
3,N=c1c2c3c(sc2ncn1N)CCCC3,-10.4%
4,COc1ccc(OCC(=O)Nc2cc(C)c(Cl)cc2OC)c([N+](=O)[O-])c1,-2.93%
5,Oc1cc(O)c2c(c1)OC(c1ccc(O)c(O)c1)C(O)C2 (centres undefined),98.2% (active)
6,N#Cc1cccc(OC(=O)c2ccc3c(=O)n4c(nc3c2)CCC4)c1,43.5%
7,Cc1ccc(Cc2cnc(N)s2)o1,99.1% (active)
8,CC(C)c1nc(SCC(=O)Nc2cccc(C(=O)O)c2)c2c3c(sc2n1)CCCC3,98.2% (active)
9,O=C(CN1C(=O)NC2(CCCC2)C1=O)Nc1cc(C(F)(F)F)ccc1N1CCOCC1,-1.5%
10,COc1ccc(C(=O)NCc2ccccc2C)cc1S(=O)(=O)NC1CCCC1,-15.1%
11,Cc1nn(Cc2ccccc2)c(C)c1CNC(=O)c1ccc(F)c(S(=O)(=O)N2CCOCC2)c1,-0.911%
12,O=C(CSC1CC(=O)N(CCc2ccccc2)C1=O)Nc1ccc(Cl)cc1 (centres undefined),93.5% (active)
13,O=C(COc1ccccc1Cl)N1N=C(c2cccs2)CC1c1ccco1 (centres undefined),12.6%
14,O=C(Nc1cccc(S(=O)(=O)N2CCOCC2)c1)C12CC3CC(CC(C3)C1)C2,-1.07%
15,O=C(COC(=O)c1cccs1)Nc1ccccc1Cl,2.46%
16,Cc1csc(=Nc2ccccc2)n1CCO,98.7% (active)
17,Cc1csc(NC(=O)C2=COCCO2)n1,1.03%
18,C/C(CC(=O)Nc1cccc(C(F)(F)F)c1)=N\NC(=O)C(=O)NCC(C)C,-10.3%
19,COc1cc(/C=C/C(=O)Nc2ccc(OC)c(S(=O)(=O)N3CCOCC3)c2)ccc1OCC#N,-4.4%
20,C=CCn1c(-c2sc(-c3ccccc3)nc2C)n[nH]c1=S,8.68%
21,CN(C)c1ccc(/C=N/Nc2cc(N3CCOCC3)nc(N3CCOCC3)n2)cc1,98.8% (active)
22,CC(C)(C)C(=O)CN1C2=NCCN2c2ccccc21,93.6% (active)
23,Cc1sc2ncnc(N3CCC(C(=O)Nc4ccc(F)cc4Cl)CC3)c2c1C,1.27%
24,C=CCC[C@H](Cc1ccc(F)cc1)C(=O)OC[C@@H](Cc1c[nH]c2ccccc12)NC(=O)[C@H](CC=C)CC(=O)N[C@H](CO)Cc1ccccc1,1.04%

row,Compound,inhibition
1,Cc1cc(OCC(=O)N(C)c2c(N)n(Cc3ccccc3)c(=O)[nH]c2=O)c(C(C)C)cc1Cl,-4.09%
2,Cc1cccc(N2C(=O)SC(N(CC(=O)O)c3cccc(C)c3)C2=O)c1 (centres undefined),98.6% (active)
3,CN(C)C(=O)N=NC(=O)N(C)C,-21.7%
4,CSc1nnc(-c2ccncc2)n1CCCN1CCCC1=O,98.1% (active)
5,CC(=NCc1ccco1)C1=C(O)c2ccccc2C1=O,2.24%
6,O=C(Nc1ccccc1-c1nc2ccccc2[nH]c1=O)c1cccs1,1.37%
7,COc1cccc(N(CC(=O)N2CCc3ccccc3C2)S(C)(=O)=O)c1,-14.9%
8,CC1(C)OC(=O)C(=CSc2ccc(C(C)(C)C)cc2)C(=O)O1,97.7% (active)
9,CC1(NC(=O)CCS(=O)(=O)c2ccc(Cl)cc2)CCS(=O)(=O)C1 (centres undefined),-4.01%
10,COc1cccc(C2=CC(=O)C[C@H](c3ccc(OC)c(OC)c3)C2)c1,-2.35%
11,CCOC(=O)CSc1nc(C)c(Oc2ccc(Cl)cc2Cl)c(=O)[nH]1,-20.9%
12,CCc1nc(SCC(=O)Nc2ccccc2OC)n[nH]1,-18%
13,O=C1CSc2ccc(C(=O)NCc3ccccn3)cc2N1,-5.07%
14,COc1ccc(C(CNC(=O)c2ccc(NS(=O)(=O)c3ccc(F)c(C)c3)cc2)N(C)C)cc1 (centres undefined),-5.64%
15,CC/C(O)=N\S(=O)(=O)c1ccc(N=NN(C)C)cc1,-19.2%
16,CCCc1cc(=O)[nH]c(SCC(=O)Nc2ccc(C(=O)Nc3ccccc3OC)cc2)n1,-0.142%
17,CCOC(=O)COc1cc(O)c2c(=O)cc(-c3ccccc3)oc2c1,-2.55%
18,CCN(CC)CCCNC(=O)CCc1ccccc1,-4.98%
19,S=c1[nH]nc(-c2cc(-c3ccsc3)n[nH]2)n1-c1ccccc1,67.2%
20,CCN(CCCNC(=O)c1ccc2c(c1)NC(=O)CN2C)c1cccc(C)c1,94.3% (active)
21,CCc1nnc(NS(=O)(=O)c2ccc(N=Cc3c(C)[nH]n(-c4ccc(C)cc4)c3=O)cc2)s1,63.1%
22,Cc1cc(C)c(S(=O)(=O)N2CCCC2CNC(=O)c2ccc3c(c2)OCO3)c(C)c1 (centres undefined),0.666%
23,COc1cc(OC)c(N2CC(C(=O)Nc3cc(Cl)ccc3N3CCOCC3)CC2=O)cc1Cl (centres undefined),-7.16%
24,O=C(NNc1ncnc2c1cnn2-c1ccccc1)c1ccco1,-5.39%

row,Compound,inhibition
1,O=C(NCc1ccc2c(c1)OCO2)c1cc([N+](=O)[O-])ccc1N1CCOCC1,-3.3%
2,O=C(C[C@@H]1C/C=C\CCC(=O)OC[C@@H]2CCCN2C1=O)NCCO,2.95%
3,c1nnc2c3c4c(sc3ncn12)CCC4,45.2%
4,CCN(CC)c1ccc(/C=N/NC(=O)CNC(=O)c2cccnc2)cc1,98.6% (active)
5,COc1ccc(-c2nc3cnccn3c2NC(C)(C)CC(C)(C)C)cc1O,99.6% (active)
6,COc1ccc(CNc2nc3c(c(=O)[nH]c(=O)n3C)n2Cc2ccccc2)cc1,-2.89%
7,CC(C)CN(C(=O)CSc1ncnc2sccc12)C1CCS(=O)(=O)C1 (centres undefined),5.3%
8,CCC(=O)c1cc(F)ccc1OCC(=O)Nc1ccc2c(c1)OCCO2,-1.15%
9,O=C(COc1ccc(Br)cc1F)NCC1(N2CCCCC2)CCCCC1,2.53%
10,CCc1ccc(NC(=O)CSc2nc3ccccc3c(=O)n2CCN2CCOCC2)cc1,98.6% (active)
11,CC(NC(=O)COC(=O)c1ccc2ccccc2n1)c1ccccc1 (centres undefined),-0.035%
12,Nn1c(SCC(=O)Nc2nccs2)nncc1=O,98.8% (active)
13,NC(=O)Nc1ccc(C(=O)OCC(=O)NC2CCCc3ccccc32)cc1 (centres undefined),-2.38%
14,O=S(=O)(c1ccc(F)cc1)N1CCN=C1SCc1cccc(F)c1,-6.25%
15,COc1ccccc1N(CCOc1ccccc1)S(=O)(=O)c1ccccc1,-0.946%
16,COC(=O)CN1C(=S)N(c2ccccc2)C(=O)C1CC(=O)Nc1ccc(Cl)cc1 (centres undefined),1.89%
17,O=c1oc(-c2ccco2)nc2sc3c(c12)CCCCC3,88.4% (active)
18,O=C(Nc1nc(-c2cccnc2)cs1)c1ccccc1F,1.15%
19,O=C(c1ccncc1)N1CCN(S(=O)(=O)c2cccc([N+](=O)[O-])c2)CC1,-48.9%
20,O=C(Nc1ccccc1Cl)/C(Cl)=C(\Cl)S(=O)c1ccccc1 (centres undefined),97.6% (active)
21,Cc1c(C(=O)NNC(=O)c2ccncc2)oc2ccccc12,2.8%
22,C[C@H]1CN([C@@H](C)CO)C(=O)Cc2cc(NC(=O)Cc3ccccc3)ccc2O[C@H]1CN(C)S(=O)(=O)c1cccs1,2.5%
23,Cc1cc(O)c(Sc2ccccc2)c(=O)o1,-17.8%
24,COc1ccc(N2CCN(Cc3nnc(-c4ccccc4)o3)CC2)cc1,35.1%

row,Compound,inhibition
1,O=C(Nc1cccc([N+](=O)[O-])c1)Nn1cnnc1,-12.6%
2,O=c1cc(CO)oc(C(Nc2cccc(C(F)(F)F)c2)c2ccccn2)c1O (centres undefined),52.2%
3,Cc1nnsc1C(=O)Nc1cccc(Cl)c1C,-1.48%
4,CC(=O)Nc1ccc(NC(=O)CSc2nnnn2C2CCCCC2)cc1,-20.6%
5,C=CCC[C@H](Cc1ccc(F)cc1)C(=O)OC[C@H](C)NC(=O)[C@H](CC=C)CC(=O)N(CCO)Cc1ccccc1,2.24%
6,O=C1CSC(c2cccc(F)c2)N1c1ccccc1F (centres undefined),91.3% (active)
7,COc1cc(C(=S)N2CCOCC2)ccc1O,-6.46%
8,COC(=O)c1ccc(COc2ccc(/C=N/NC(=O)C(=O)Nc3ccc(OC)cc3)cc2OC)o1,-5.05%
9,COc1ccc(C(=O)N2CCC(C(=O)Nc3ccc(C)cc3)CC2)cc1,-30.7%
10,Cc1ccc(CSCC(=O)N(C)CC(=O)Nc2cccc(F)c2)cc1,-16.3%
11,Nc1nc(-c2ccccc2)cc(-c2ccccc2)n1,-2.58%
12,Cc1nn(Cc2ccccc2)c(C)c1C(=O)NCCCN1CCCC1=O,-2.84%
13,CN(CCc1ccccc1)C(=O)c1cccc(NC(=O)Cc2ccc([N+](=O)[O-])cc2)c1,1%
14,Cc1ccc(NC(=O)c2ccc(Cl)nc2)cc1S(=O)(=O)N1CCOCC1,-4.04%
15,CSc1ncc(Cl)c(C(=O)Nc2cc(C)ccc2C)n1,-2.22%
16,COc1cc(C(=O)NCC(c2ccco2)N2CCCC2)ccc1OCc1ccccc1 (centres undefined),-2.39%
17,CCN(CC)CCCNC(=O)COc1ccc2oc3c(c2c1)CCCC3,83.3% (active)
18,CN(CC(=O)Nc1ccc(Cl)cc1)CC(=O)Nc1cccc2ccccc12,2.05%
19,CC(C)(C)OC(=O)C[C@H]1C/C=C\C[C@@H](CC(=O)N[C@H](CO)Cc2ccccc2)C(=O)NC[C@@H](c2ccccc2)OC1=O,-2.76%
20,CN(N)c1nc(N2CCCC2)nc(N2CCCC2)n1,-6.99%
21,COc1ccc(F)cc1C(=O)COC(=O)c1n[nH]c(=O)c2ccccc12,-1.76%
22,CCOc1ccc(-n2c(SC(C)C(=O)OC)nc3c(c2=O)SCC3)cc1 (centres undefined),-1.69%
